# From PubChem BioAssay AID588335 (The Scripps Research Institute Molecular Screening Center, 2011)
# About 4,500 (1.2%) of roughly 360,000 compounds were called active. For the sample, actives were picked, then their nearest neighbours and some compounds at random. Unmarked numbers belong to inactive results. Rule as the data show it: active = inhibition above about 30%; inactive = the rest.
# Experiment: GDH-TPI coupling enzyme inhibitors, primary screen, artefact control for M. tuberculosis FBA inhibitor project, biochemical, absorbance, full deck (AID 588335);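 also: 0% = DMSO wells and 100% = wells lacking the enzyme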
# Conditions: GDH-TPI coupled enzyme counterscreen, NADH absorbance; at 4.8 µM; hits give high values
row,Compound,inhibition
1,O=C1C2CCCN2C(=O)N1CCCCN1CCN(c2cccc(C(F)(F)F)c2)CC1 (stereo unspecified),15.7%
2,CC(=O)c1sc(NC(=O)c2ccc(C)cc2)nc1C,31.3% (active)
3,COc1cccc2[nH]c(C(=O)NCCc3ccccc3)cc12,2.15%
4,CCOc1cccc2cc(C(=O)OCC(=O)Nc3c(C)cccc3CC)c(=O)oc12,11.9%
5,O=C1NC(c2ccccc2)=NC1(Nc1ccccn1)C(F)(F)F (stereo unspecified),-8.86%
6,COc1ccc(-c2ccc(C(=O)NCCN3CCOCC3)c3occc23)c(C)c1,-2.68%
7,COCc1ccc(C(=O)N2CCc3c([nH]c4ccccc34)C2c2ccccn2)s1 (stereo unspecified),-1.89%
8,Cc1cc(/C=N/n2cnnc2)c(C)n1-c1ccc2ncccc2c1,15%
9,CC(NC(=O)c1ccc(Cl)cc1)C(=O)N1CCCCC1 (stereo unspecified),8.65%
10,COc1ccc(-c2ccc(OC(=O)NC3CCS(=O)(=O)C3)cc2)cc1 (stereo unspecified),-7.23%
11,CCN(CC(=O)NC(C)C)C(=O)c1cc(S(=O)(=O)N2CCCCC2)ccc1N1CCCCC1,2.16%
12,O=C(Cn1cc(/C=N/NC(=O)c2cccc(C(F)(F)F)c2)c2ccccc21)Nc1ccc(F)cc1,9.15%
13,O=C(OCCN1C(=O)c2ccccc2C1=O)[C@@H]1CC(O)CN1S(=O)(=O)c1ccccc1[N+](=O)[O-] (stereo partly specified),3.16%
14,O=C(Nc1cc(C(F)(F)F)ccc1Cl)c1cc2nc3c(c(C(F)(F)F)n2n1)CCCC3,-11.5%
15,COc1ccc(/C=N/n2nnnc2N)cc1OC,21.5%
16,CCn1cc(/C=C(\NC(=O)c2cc(OC)c(OC)c(OC)c2)C(=O)N2CCN(C)CC2)c2ccccc21,27.5%
17,O=C(O)CCn1cc(/C=C/C(=O)c2ccc(Cl)cc2)c(-c2cccc(Br)c2)n1,43.8% (active)
18,O=C(NCCCNC(=O)c1ccccc1Cl)c1cnccn1,-2.33%
19,COc1ccc(CCNS(=O)(=O)c2cc3c(cc2C)NC(=O)CO3)cc1OC,-4.31%
20,CCN(CC)c1ccc(/C=N/Nc2nc(C)cc(C)n2)c(O)c1,31.7% (active)
21,Cc1ccc(CNC(=O)CC(NC(=O)c2ccccc2)c2ccccc2)cc1 (stereo unspecified),-12.7%
22,CCCCNC(=O)CSc1nc2n[nH]c(C)c2c(=N)n1-c1cccc(Cl)c1C,33.5% (active)
23,CC(CO)(CO)NC(=O)c1ccc(=O)[nH]n1,8.64%

row,Compound,inhibition
1,COc1cccc(NC(=O)COC(=O)/C=C/c2ccco2)c1,6.67%
2,O=Cc1cn(CCOc2ccc(F)cc2)c2ccccc12,7.08%
3,O=C(CN1CCN(Cc2ccccc2)CC1)Nc1ccc(F)c(F)c1,-9.79%
4,CC(C)OC(=O)c1ccc(COc2ccc3ccc(=O)oc3c2)o1,6.9%
5,CCNC(=S)NNC(=O)c1ccc2ncccc2c1,7.57%
6,CC1(C)CC(=O)C2=C(C1)N=C1SCCC(=O)N1C2c1ccc(C(F)(F)F)cc1 (stereo unspecified),31% (active)
7,COc1ccc2c(c1)c(C(=O)N/N=C/c1cccs1)c(C)n2C,38.7% (active)
8,OC(c1nnc(-c2ccccc2)o1)c1cccs1 (stereo unspecified),-12.3%
9,CC1CCN(C(=O)COC(=O)c2cc(=O)[nH]c3ccccc23)CC1,13.7%
10,COC(=O)c1sc(NC(=O)COC(=O)C2CCC2)c(C(=O)OC)c1C,-0.7%
11,Cc1ccccc1NC(=O)Cc1nc(COC(=O)C(C)(C)Oc2ccc(Cl)cc2)cs1,-5.31%
12,Cc1ccc(C(=O)N/C(=C/c2cccnc2)C(=O)O)cc1,1.45%
13,N#CCC(=O)N/N=C/c1ccc(SCC(=O)Nc2ccccc2)o1,15.4%
14,O=C1CC(c2ccccc2)C(=O)N2C(=O)CC(c3ccccc3)C(=O)N12 (stereo unspecified),1.76%
15,CN(C)c1ccc(NC(=O)CN2C3CCCC2CC(NC(=O)c2ccccc2)C3)cc1 (stereo unspecified),-4.43%
16,C/C(=N\NC(=O)C(N)=O)c1ccc2c(c1)OCCO2,0.63%
17,CCOC(=O)C(CC)Sc1ncnc2c1nnn2-c1ccc(F)cc1 (stereo unspecified),11.2%
18,Nc1nc(O)c(CC(=O)O)s1,5.96%
19,C=CCN(c1ccc(C(=O)Nc2cc(C)cc(C)c2)cc1)S(C)(=O)=O,4.51%
20,COCCNc1cc(NCCOC)c([N+](=O)[O-])cc1[N+](=O)[O-],15.1%
21,CCOC(=O)C1(Cc2ccccc2C)CCCN(C(=O)c2ccc(COC)o2)C1 (stereo unspecified),6.53%
22,CCCNS(=O)(=O)c1ccc(CCC(=O)NCc2cccnc2)cc1,1.83%
23,CNC(=S)N/N=C/c1ccc(OCc2ccccc2)c(Br)c1,3.82%
